This note sets out measurements from PubChem BioAssay (EPA / NIEHS).

Read-out in assay [1]: Actin alpha 1 (ACTA1), ACTA1 (gene 58)
As to the kind of experiment: BSK_MyoF_ACTA1: BioMAP Diversity Plus: MyoF Assay for Actin alpha 1 (ACTA1) Biomarker Activity (AID 2284244). The following applies: primary human lung fibroblasts. Summed up: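 alpha-SMA levels read by ELISA against DMSO baseline, 24 h post-dose, in primary human lung fibroblasts. Parallel cultures stained with 0.1% SRB after 10% TCA fixation (560 nm) to flag overt cytotoxicity.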

Read-out in assay [2]: Interleukin 2 (IL2), IL2 (gene 3558)
As to the kind of experiment: BSK_BT_xIL2: BioMAP Diversity Plus: BT Assay for Interleukin 2 (IL2) Biomarker Activity (AID 2284245). The following applies: primary human B cells with PBMC. Summed up:
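Secreted IL-2 was read by Luminex xMAP from B cells co-cultured with PBMC (human primary) 24 h post-dosing; activity was analysed as gain of signal relative to DMSO vehicle.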

Read-out in assay [3]: Basic fibroblast growth factor (bFGF), FGF2 (gene 2247)
As to the kind of experiment: BSK_MyoF_bFGF: BioMAP Diversity Plus: MyoF Assay for Basic fibroblast growth factor (bFGF) Biomarker Activity (AID 2284246). The following applies: primary human lung fibroblasts. Summed up:
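bFGF was measured by ELISA in primary human lung fibroblasts 24 h after chemical addition. Signal was analysed as positive-direction change relative to DMSO baseline.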

Read-out in assay [4]: Collagen IV, COL4A1 (gene 1282)
Briefly: BSK_MyoF_CollagenIV: BioMAP Diversity Plus: MyoF Assay for Collagen IV Biomarker Activity (AID 2284247). The following applies: primary human lung fibroblasts. Summed up: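 Collagen IV quantified by ELISA in human lung fibroblast cultures 24 h after chemical treatment, with DMSO as baseline. Parallel SRB staining (0.1% SRB after TCA fixation, 560 nm) flags overt cytotoxicity.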

Read-out in assay [5]: Monokine induced gamma interferon (MIG), CXCL9 (gene 4283)
As to the kind of experiment: BSK_KF3CT_MIG: BioMAP Diversity Plus: KF3CT Assay for Monokine induced gamma interferon (MIG) Biomarker Activity (AID 2284248). The following applies: primary human keratinocytes with fibroblasts. Summed up: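 ELISA read-out of MIG after 24 h chemical exposure of human skin primary co-culture (keratinocytes, foreskin fibroblasts). Gain of signal relative to DMSO negative control was analysed.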

Read-out in assay [6]: Vascular cell adhesion molecule 1 (VCAM1), VCAM1 (gene 7412)
Briefly: BSK_BF4T_VCAM1: BioMAP Diversity Plus: BF4T Assay for Vascular cell adhesion molecule 1 (VCAM1) Biomarker Activity (AID 2284249). The following applies: primary human bronchial epithelial cells with fibroblasts. Summed up:
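Cell-surface VCAM-1 quantified by ELISA after 24 h chemical exposure of human bronchial epithelial/dermal fibroblast co-cultures, with SRB staining in parallel wells for cytotoxicity; DMSO baseline, positive-direction fitting.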

Read-out in assay [7]: Collagen I, COL1A1 (gene 1277)
As to the kind of experiment: BSK_hDFCGF_CollagenI: BioMAP Diversity Plus: hDFCGF Assay for Collagen I Biomarker Activity (AID 2284250). The following applies: primary human foreskin fibroblasts. The essentials:
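Collagen I quantified by ELISA 24 h after chemical dosing of human dermal fibroblast primary cells, with parallel SRB staining (0.1%, TCA-fixed, 560 nm) for overt cytotoxicity.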

Read-out in assay [8]: Interferon-inducible T-cell alpha chemoattractant (ITAC), CXCL11 (gene 6373)
Briefly: BSK_hDFCGF_ITAC: BioMAP Diversity Plus: hDFCGF Assay for Interferon-inducible T-cell alpha chemoattractant (ITAC) Biomarker Activity (AID 2284251). The following applies: primary human foreskin fibroblasts. The essentials: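 I-TAC levels were read by ELISA on human dermal foreskin fibroblast primary cultures 24 h after dosing, analysed against DMSO in the positive direction. Cytotoxicity was assessed alongside by sulforhodamine B total-protein staining.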

Read-out in assay [9]: Plasminogen activator inhibitor-1 (PAI1), SERPINE1 (gene 5054)
As to the kind of experiment: BSK_KF3CT_PAI1: BioMAP Diversity Plus: KF3CT Assay for Plasminogen activator inhibitor-1 (PAI1) Biomarker Activity (AID 2284252). The following applies: primary human keratinocytes with fibroblasts. The essentials: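 PAI-1 levels quantified by ELISA after 24 h compound exposure of primary human skin keratinocytes co-cultured with fibroblasts. Activity is the gain relative to DMSO; cytotoxicity tracked in parallel cultures via SRB staining.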

Read-out in assay [10]: Monocyte Chemoattractant Protein-1 (MCP1), CCL2 (gene 6347)
As to the kind of experiment: BSK_IMphg_MCP1: BioMAP Diversity Plus: IMphg Assay for Monocyte Chemoattractant Protein-1 (MCP1) Biomarker Activity (AID 2284253). The following applies: primary human endothelial cells with macrophages. Summed up: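 ELISA readout of MCP-1 at 24 hours in IMphg co-cultures of venular endothelial cells and macrophages, normalised to DMSO; parallel cultures stained with sulforhodamine B for overt cytotoxicity.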

SMILES strings stand for the structures. Values joined by “and” are separate entries in the source; they are usually repeats but may differ in a detail not shown here. Identical values can stand only once. Where a structure was tested more than once in an assay, its records may differ in their call. Active and inactive are the calls of the source. Rule for the calls: active = hit-call score of the fitted dose curve at least 0.9, where 1 is the maximum; inactive = score below 0.9.

Take `O=C(O)CCC(F)(F)C(F)(F)C(F)(F)C(F)(F)C(F)(F)C(F)(F)F`: the outcome in assay [1], in assay [2], in assay [3], in assay [4], in assay [5] and in assay [6] was inactive. For the same molecule, the outcome in assay [7], in assay [8], in assay [9] and in assay [10] was inactive.

For the molecule `O=S(=O)(O)C(F)(F)C(F)(F)C(F)(F)C(F)(F)C(F)(F)C(F)(F)C(F)(F)C(F)(F)C(F)(F)C(F)(F)F`, the result in assay [1], in assay [2], in assay [3], in assay [4], in assay [5] and in assay [6] was inactive. The result in assay [7], in assay [8], in assay [9] and in [10] was inactive. For the same molecule, in assay [8], the AC50 (as a rule, the concentration giving half of the maximal activity seen) was 8.02 µM (active).

`CCCCCCCCCCCC`: the AC50 in assay [5] is 20.2 µM (active) and 20.6 µM (active); in assay [7], 9.41 µM (active) and 9.63 µM (active); in assay [8], 8.55 µM (active) and 5.79 µM (active); in [9], 10.4 µM (active) and 10.5 µM (active).

Consider `CC(C)(C)c1ccc(O)c(O)c1`, for which the results for the AC50 in assay [1], in assay [3] and in [4] were 29.6 µM (active), 30.1 µM (active) and 16 µM (active), respectively. In addition, in assay [2], the result was inactive.

Turning to `COCN(COC)c1nc(N(COC)COC)nc(N(COC)COC)n1`, the outcome in assay [1], in assay [2], in assay [3] and in assay [4] was inactive.

Consider `Cc1ccc(C(=O)c2ccccc2)cc1`, for which the AC50 in [1] and in assay [4] was 20 µM (active) throughout. The result in assay [2] and in assay [3] was inactive.

Regarding `OCC(F)(F)C(F)(F)C(F)(F)C(F)(F)C(F)(F)C(F)(F)C(F)(F)C(F)(F)C(F)(F)C(F)(F)C(F)(F)F`, the result in [1], in assay [2], in [3], in assay [4], in [5] and in [6] was inactive. Also, the result in assay [8], in assay [9] and in assay [10] was inactive. Besides, in [7], the AC50 is 42.7 nM (active) and 48.2 nM (active).

With `CCCCCCCCCCCCCCCCCC[N+](C)(C)Cc1ccccc1`, the AC50 was 2.7 µM (active) in assay [1], 1.97 µM (active) in assay [2] and 3.06 µM (active) in assay [3]. For the same molecule, the result in assay [4] was inactive.

For `CN(Cc1cnc2nc(N)nc(N)c2n1)c1ccc(C(=O)N[C@@H](CCC(=O)O)C(=O)O)cc1`, the result in assay [1], in assay [2], in assay [3], in assay [4], in assay [5] and in assay [6] was inactive. Moreover, the result in assay [7], in assay [8], in assay [9] and in assay [10] was inactive.

With `C=CC(=O)OCCC(F)(F)C(F)(F)C(F)(F)C(F)(F)C(F)(F)C(F)(F)C(F)(F)C(F)(F)F`, the result in assay [1], in assay [2], in assay [3], in [4], in [5] and in assay [6] was inactive. In addition, the result in [7], in assay [8], in assay [9] and in assay [10] was inactive.

Turning to `O=C(O)CCC(F)(F)C(F)(F)C(F)(F)C(F)(F)C(F)(F)F`, the outcome in [1], in assay [2], in [3], in [4], in [5] and in [6] was inactive. In addition, the outcome in [7], in assay [8], in assay [9] and in assay [10] was inactive. Also, the AC50 in assay [8] is 2.04 µM (active).

Regarding `Clc1ccc(Nc2nnc(Cc3ccncc3)c3ccccc23)cc1`, the outcome in [1], in [2], in [3] and in [4] was inactive.

Take `Oc1ccc(Cc2ccccc2O)cc1`: the result in assay [5], in [7], in assay [8] and in [9] was inactive.

For `O=P(O)(O)CCC(F)(F)C(F)(F)C(F)(F)C(F)(F)C(F)(F)C(F)(F)C(F)(F)C(F)(F)F`, the outcome in assay [1], in assay [2], in assay [3], in [4], in assay [5] and in assay [6] was inactive. Further, the outcome in [7], in [8], in assay [9] and in assay [10] was inactive. Besides, in assay [8], the AC50 was 0.236 µM (active).

Turning to `O=P(O)(O)CCC(F)(F)C(F)(F)C(F)(F)C(F)(F)C(F)(F)C(F)(F)F`, the outcome in [1], in assay [2], in assay [3], in assay [4], in assay [5] and in [6] was inactive. Also, the outcome in assay [7], in assay [8], in [9] and in assay [10] was inactive.

Regarding `COc1cc(OC)nc(NC(=O)NS(=O)(=O)Nc2ccccc2C(=O)N(C)C)n1`, the result in assay [1], in [2], in assay [3] and in [4] was inactive.

Turning to `C[C@]12CC[C@@H]3c4ccc(O)cc4CC[C@H]3[C@@H]1C[C@@H](O)[C@@H]2O`, the outcome in [1], in assay [2], in assay [3] and in assay [4] was inactive.

For the molecule `O=C1NS(=O)(=O)c2ccccc21`, the outcome in [5], in [7], in assay [8] and in assay [9] was inactive.
